Sampled rows, rich in hits. Any-hit rate of the full collection: about 2.3%.
Rango complex inh – Rango-importin beta binding inhibition. Rango CFP/YFP FRET sensor + importin beta, 45 min. Q14974. Potency, µM (series often up to 92.2 µM), without a hit: at the top dose inhibition of complex formation. AID 540263. 340,000 tested, 0.031% active; calls by dose curve;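 note: 0% = DMSO wells and 100% = buffer wells lacking importin beta; nearly all actives have a fitted effect of over 15% in size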
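Inhibition scored from the CFP 486 nm/YFP 530 nm FRET ratio 45 min after adding 0.125 microM importin beta to 50 nM Rango biosensor preincubated 5 min with compound (room temperature, PBS with DTT, Tween-20, BSA). No-importin wells as positive control.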
Nrf2 activator – activators of Nrf2 (ARE) signaling. AREc32 ARE-luciferase reporter (MCF7-derived line), luminescence, 24 h. Potency, µM (top dose mostly 46.1 µM), without a hit: at the top dose activation, hits mostly activators. 410,000 tested, 0.31% active; note: % of control where 0% means no effect; nearly all actives have a fitted effect of over 65% in size
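ARE activation measured as luciferase luminescence (Steady-Glo, 30 min RT) in AREc32_Fluc cells after 24 hr compound exposure at 37 deg C, 5% CO2; cells seeded overnight at 1000/well in OPTI-MEM, 5% FBS.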
A549 viability – counter-screen for Nrf2 inhibitors: cytotoxicity in A549 cells. A549 ARE-Fluc cells, CellTiter-Fluor viability, 18-24 h. Potency, µM (top dose mostly 46 µM), for inactives: top-dose activity change, negative = cytotoxicity, most hits filed as inhibitors. 390,000 tested, 0.16% active. AID 504648; note: % is set by controls: 0 for no effect and ±100 for the full control effect
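A549 ARE_Fluc cells in 5% FBS OPTI-MEM were exposed to compounds in concentration-response for 18-24 h at 37 deg C. Viability was read by CellTiter-Fluor fluorescence (Ex 405/Em 525) after 30 min, before the luciferase read.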
Nrf2 block – inhibitors of Nrf2 signaling. A549 ARE-Fluc reporter, luciferase luminescence, 18-24 h. Potency, µM (doses to about 46 µM), inactives show top-dose activity change, negative = inhibition, actives largely listed as inhibitors. 360,000 tested, 2.1% active. AID 504444; note: % is set by controls: 0 for no effect and ±100 for the full control effect; nearly all actives have a fitted effect of over 60% in size
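Cells were seeded and rested 2 h, then exposed to compounds for 18-24 h. CellTiter-Fluor was read first as a viability measure. BugLite was added 15 min before the final luminescent read of ARE-luciferase activity in A549 cells.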
Rango dissoc inh – inhibitors of RanGTP-induced Rango-importin beta complex dissociation | AID 540253 | 340,000 tested, 0.071% active | Biochemical FRET Rango-importin beta, RanGTP-induced dissociation | Potency, µM (doses to about 46.1 µM), inactives show top-dose activity change, negative = inhibition; calls by dose curve; note: % of control where 0% means no effect; nearly all actives have a fitted effect of over 45% in size
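Two FRET readings bracket the reaction: one 5 min after compound meets Rango–importin beta, another 45 min after RanGTP-RCC1 (0.6 uM Ran, 0.2 uM RCC1, 2 mM GTP) is added. Only the second defines inhibition.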
* hit, by the source's call; ? = inconclusive; nt = no result given; [ ] = dose if it differs, or a comment. Unless noted, calls come from the whole dose curve; as a rule, active = well fitted curve in the direction sought with a large enough effect; inconclusive = small, poorly fitted or top-dose-only effect, or another doubt; inactive = no such curve, though single readings can be large; an effect the other way counts as inactive or inconclusive. Potency is the fitted concentration of half-maximal effect.

SMILES	Rango complex inh	Nrf2 activator	A549 viability	Nrf2 block	Rango dissoc inh
CCCC(=O)N1CCN(c2ccc(NC(=S)NC(=O)c3cccc(C)c3)cc2)CC1	1%	0%	-29%	15µM*	-8%
COc1ccc(C2Nc3ccccc3C(=O)N2Cc2ccccc2)cc1COc1ccc(C)cc1 (centres undefined)	nt	nt	2%	-8%	nt
CC(=O)CSc1nc2ccccc2s1	0%	3%	12%	?	-11%
NC(=O)c1ccc[n+](CC(=O)c2ccc(F)cc2)c1	-1%	0%	-10%	-5%	-2%
CN(C)S(=O)(=O)c1cccc(NC(=O)CNc2cccc(S(=O)(=O)N3CCCCC3)c2)c1	nt	0%	nt	nt	nt
Cc1ccc(-c2nc(NC(=O)CSc3nnc4scc(-c5ccccc5)n34)ns2)cc1	0%	3%	?	21µM*	-11%
COc1ccc(NC(=O)c2sc3ncnc(N4CCN(c5ccccn5)CC4)c3c2C)cc1Cl	3%	0%	?	15µM*	-5%
CCNC(=O)n1cc(-n2cncn2)c(-c2ccc(Cl)cc2)n1	3%	0%	2%	?	-21%
Cc1ccc(Cl)cc1N1CCN(C(=O)CN(C2CCCCC2)S(C)(=O)=O)CC1	-2%	0%	-10%	18µM*	-4%
CC/C(=N\Nc1ccc([N+](=O)[O-])cc1)c1ccccc1	?	-1%	?	21µM*	?
CCNC(=O)C1(C)CCN(C(=O)c2ccc(C(=O)OC)cc2)C1 (centres undefined)	nt	0%[9.22 µM]	nt	nt	nt
Cc1cccc(OCCSc2nc3ccccc3n2CCC(=O)O)c1	-1%	0%	-2%	-23%	-5%
CCOC(=O)c1cccnc1SCC(=O)Nc1ccc(C)cc1C	nt	5%	9%	nt	nt
CCCC(=O)Nc1ccc(Cl)c(NC(=S)NC(=O)c2ccco2)c1	2%	2%	3%	?	-9%
CCC(=O)Nc1ccc(C(=O)Cn2ncc(Cl)c(Cl)c2=O)cc1	0%	6.3µM*	-3%	17%	-1%
CN(C)c1cc[n+](CC(=O)Nc2ccc(Oc3ccccc3)cc2)cc1	2%	1%	-16%	23µM*	?
COc1ccc(OC)c(CCNC(=O)Cn2nc(C)c3c(C)n(-c4ccc(C)cc4)nc3c2=O)c1	3%	2%	-15%	10µM*	2%
COc1cccc(C=C2SC(=S)NC2=O)c1	1%	3%	?	1%	-4%
CCOc1ccccc1OCCCC(=O)Nc1ccc(Cl)c(S(=O)(=O)N2CCOCC2)c1	2%	4%	-12%	16µM*	0%
COc1ccc(CCN(C)C(=O)c2cccc(S(=O)(=O)NCc3ccccc3)c2)cc1OC	0%	2%	-6%	?	-4%
Cc1cc(-n2c(C)cc(C(=O)CSc3nc(N)cc(=O)[nH]3)c2C)no1	-1%	2%	-6%	?	-14%
Cc1ccc(NC(=O)c2ccc(OC(F)(F)F)cc2)cc1S(=O)(=O)N(C)C	1%	4%	-6%	12µM*	-18%
CC(=O)Nc1ccc(OCc2cccc(-c3nc4ccccc4c(=O)n3Cc3ccco3)c2)cc1	nt	nt	-15%	?	nt
Cc1c(C(=O)/C=C/c2cccs2)oc2ccc(F)cc12	-2%	7.9µM*	2%	?	8%
O=S1(=O)C=C(Sc2nc3ccccc3s2)c2ccccc21	-1%	-2%	23µM*	18µM*	-3%
N#Cc1nc(N)nc(N2CCCCC2)n1	nt	nt	1%	18µM*	nt
CCc1ccccc1NC(=O)CN(Cc1ccccc1)S(=O)(=O)c1ccc2nc(C)sc2c1	nt	1%	-2%	?	nt

Screening data (PubChem BioAssay)
